{"source": "PubChem BioAssay (EPA / NIEHS)", "note": "The source made the active and inactive calls. The calls were made as follows: active = hit-call score of the fitted dose curve at least 0.9, where 1 is the maximum; inactive = score below 0.9.", "data": [{"assay": "ATG_CRE_CIS: Attagene CIS-FACTORIAL HepG2 Assay for human cAMP Responsive Element (CRE) binding protein 3 (AID 2282926)", "conditions": "HepG2 CRE cis-reporter, Attagene multiplexed mRNA; actives raise or lower the signal", "description": "ATG_CIS is a cell-based, multiplexed-readout assay that uses HepG2, a human liver cell line, with measurements taken at 24 hours after chemical dosing in a 24-well plate.ATG_CRE_CIS is one of 52 assay component(s) measured or calculated from the ATG_CIS assay. It is designed to make measurements of mRNA induction, a form of inducible reporter, as detected with fluorescence intensity signals by Reverse transcription polymerase chain reaction (RT-PCR) and Capillary electrophoresis technology.Data from the assay component ATG_CRE_CIS was analyzed into 1 assay endpoint. This assay endpoint, ATG_CRE_CIS, was analyzed with bidirectional fitting relative to DMSO as the negative control and baseline of activity. Using a type of inducible reporter, measures of mRNA for gain or loss-of-signal activity can be used to understand the reporter gene at the transcription factor-level as they relate to the gene CREB3. Furthermore, this assay endpoint can be referred to as a primary readout, because this assay has produced multiple assay endpoints where this one serves a reporter gene function. To generalize the intended target to other relatable targets, this assay endpoint is annotated to the dna binding intended target family, where the subfamily is basic leucine zipper.\nHuman liver HepG2 cells are transiently transfected with multiple reporter transcription units (MRTUs) in 6-well plates using FuGene 6 reagent (Roche; 3 ml FuGene/1 mg DNA). The MRTU constructs are regulated by a cis-regulating element (promoter). […] A major difference between the CIS and TRANS system is that in CIS activities of endogenous TFs are measured, whereas the TRANS assay evaluates changes in activities of exogenous, chimeric NR-Gal4 proteins. […] At the end of 24 hour incubation, total RNA was isolated using TriZol reagent (Invitrogen). The isolated RNA is then reverse-transcribed using oligo(dT) primer and Mo-MLV reverse transcriptase (Invitrogen) with DNAse I (Ambion) treatment for 30 min. The one-tenth of the produced cDNA was amplified by PCR using Taq DNA polymerase (Invitrogen) and two reporter sequence-specific primers. The PCR products were fluorescently labeled by primer extension with 6-arboxyfluorescein (6-FAM) 5'-labeled reporter sequence-specific primer (2 min at 95 C, 20 s at 68 C and 10 min at 72 C) and these products were digested with 5U of HpaI (New England Biolabs) for 2h at 37 C. The fragments were purified using Qiaquick PCR columns (Qiagen), analyzed on an ABI 3130xL genetic analyzer (Applied Biosystems) with peak positions identified by using a set of X-rhodamine (ROX)-labeled MapMarker1000 molecular weight standards (BioVentures). The raw capillary electrophoresis data was processed using Attagraph software (Attagene).", "values": [{"smiles": "N#CCCOCCC#N", "outcome": "inactive"}, {"smiles": "C=C(C)CCCC", "outcome": "inactive"}, {"smiles": "OCC(O)CC(F)(F)C(F)(F)C(F)(F)C(F)(F)C(F)(F)C(F)(F)C(F)(F)C(F)(F)F", "note": "(stereo not given)", "outcome": "inactive"}, {"smiles": "NC(=O)C(F)(F)C(F)(F)C(F)(F)C(F)(F)C(N)=O", "outcome": "inactive"}, {"smiles": "O=C(Cl)c1ccc(Cl)cc1Cl", "outcome": "inactive"}, {"smiles": "NC(=O)C(F)(F)C(F)(F)C(F)(F)C(F)F", "outcome": "inactive"}, {"smiles": "CCOC(=O)CC(=O)C(F)(F)C(F)(F)F", "outcome": "inactive"}, {"smiles": "O=S(=O)(O)c1ccc(Cl)cc1", "outcome": "inactive"}, {"smiles": "COC(F)(C(F)F)C(F)(F)F", "note": "(stereo not given)", "outcome": "inactive"}, {"smiles": "CC1=CCC(=O)O1", "outcome": "inactive"}, {"smiles": "F[Si-2](F)(F)(F)(F)F", "outcome": "inactive"}, {"smiles": "CC1CCCCC1", "outcome": "inactive"}, {"smiles": "c1ccc(C[P+](c2ccccc2)(c2ccccc2)c2ccccc2)cc1", "outcome": "inactive"}, {"smiles": "OCCCC(F)(F)C(F)(F)C(F)(F)C(F)(F)C(F)(F)C(F)(F)C(F)(F)C(F)(F)F", "outcome": "inactive"}, {"smiles": "CCCCC(CC)COC(=O)c1ccc(N(C)C)cc1", "note": "(stereo not given)", "outcome": "inactive"}, {"smiles": "NS(=O)(=O)C(F)(F)C(F)(F)C(F)(F)C(F)(F)C(F)(F)C(F)(F)F", "outcome": "inactive"}, {"smiles": "CCN=C1C=CC(=C(c2ccc(N(CC)CC)cc2)c2ccc(N(CC)CC)cc2)c2ccccc21", "AC50": "1.17 µM (active)"}, {"smiles": "Oc1ccc2c(c1)CCC2", "outcome": "inactive"}, {"smiles": "OCCCCC(F)(F)C(F)(F)C(F)(F)C(F)(F)F", "outcome": "inactive"}, {"smiles": "O=C=Nc1cccc2c(N=C=O)cccc12", "outcome": "inactive"}, {"smiles": "CCOC(OCC)OCC", "outcome": "inactive"}, {"smiles": "CC(C)(C)C(=O)C1C(=O)c2ccccc2C1=O", "AC50": "57.9 µM (active)"}, {"smiles": "Nc1cccnc1N", "outcome": "inactive"}, {"smiles": "CC(=O)CCC(C)C", "outcome": "inactive"}, {"smiles": "CCCCCCCCCc1ccc(OCCO)cc1", "AC50": "22.8 µM (active)"}, {"smiles": "OCC(F)(F)C(F)(F)C(F)(F)CO", "outcome": "inactive"}, {"smiles": "COC(=O)c1ccc(C=O)cc1", "outcome": "inactive"}, {"smiles": "CCOC(=O)C1CC(=O)C(=C(O)C2CC2)C(=O)C1", "note": "(stereo not given)", "outcome": "inactive"}, {"smiles": "CNS(=O)(=O)C(F)(F)C(F)(F)C(F)(F)C(F)(F)C(F)(F)C(F)(F)C(F)(F)C(F)(F)F", "outcome": "inactive"}, {"smiles": "CCC(Cc1c(I)cc(I)c(N)c1I)C(=O)O", "note": "(stereo not given)", "outcome": "inactive"}, {"smiles": "CCCCOC(=O)C(C)O", "note": "(stereo not given)", "outcome": "inactive"}, {"smiles": "FC(F)(F)C(F)(F)C(F)(F)CC1CO1", "note": "(stereo not given)", "outcome": "inactive"}, {"smiles": "NC(=O)C(F)(F)C(F)(F)C(F)(F)F", "outcome": "inactive"}, {"smiles": "CN(C)C(C)(C)CO", "outcome": "inactive"}, {"smiles": "COCCC(=O)OC", "outcome": "inactive"}, {"smiles": "CCCCOC(=O)[C@H](C)O", "outcome": "inactive"}, {"smiles": "CCN(CC)c1ccc(C=O)cc1", "outcome": "inactive"}, {"smiles": "Cc1ccc(O)c(-n2nc3ccccc3n2)c1", "outcome": "inactive"}, {"smiles": "O=C1C=CC(=O)N1c1ccc(Cc2ccc(N3C(=O)C=CC3=O)cc2)cc1", "AC50": "33.4 µM (active)"}, {"smiles": "CC(=O)C=O", "outcome": "inactive"}]}]}
